Test results published in PubChem BioAssay (NCI).
This is part of a sample that, as a whole, favours compounds with a hit. Of some 83,000 tested, about 20% had one in any assay.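 In brief: 96-well plates, 48 h treatment, single concentration, percent growth endpoint.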 The source made the active and inactive calls. How the source made its calls: active means growth percent below 10; inactive means the rest.

Test system: IGROV1 ovarian
Experiment: NCI-60 one-dose screen, 48 h (100 = growth as untreated, 0 = no growth, -100 = all killed)
Details: 10 µM unless noted

Compound | growth
Cc1ccc(NC(=O)c2ccc(CN3CCN(C)CC3)c(C(F)(F)F)c2)cc1Oc1ccc(-c2[nH]nc3ncnc(N)c23)cc1 | 82.7% (inactive)
COc1ccc([C@H]2c3[nH]c4ccccc4c3C[C@@H]3C(=O)N(C4CCN(Cc5ccccc5)CC4)CC(=O)N23)c(OC)c1 | 50.6% (inactive)
IP(CCCSc1n(Cc2ccc3ccccc3c2)c(-c2ccccc2)c(-c2ccccc2)[n+]1Cc1ccc2ccccc2c1)(c1ccccc1)(c1ccccc1)c1ccccc1 | 23.9% (inactive)
O=C1NC(=O)c2c1c1c3ccccc3ccc1c1[nH]c3ccccc3c21 | 9.53% (active)
COc1cc(/C=N/n2cnc3oc(-c4ccccc4)cc3c2=N)cc(CN2CCN(C)CC2)c1O | 61.7% (inactive)
COC1=C(c2ccccc2)C(=O)C(OC)=C(c2ccccc2)C1=O | 93.2% (inactive)
Cc1ccc(-c2csc(N/N=C/c3nc4ccccc4n3C3CC3)n2)cc1 | 57.8% (inactive)
CC(C)=CCc1c(O)c(CC=C(C)C)c2c(c1O)C(=O)C1=C[C@@H]3C[C@H]4C(C)(C)O[C@@](C/C=C(\C)C(=O)O)(C3=O)[C@@]14O2 | -21.8% (active)
CN1CCN(c2nc(-c3csc(-c4ccncc4)n3)cc3ccccc23)CC1 | 56.8% (inactive)
CN1C(=O)N(C)C2C1NN=c1s/c(=C\c3ccccn3)c(=O)n12 (stereo not drawn) | 102% (inactive)
CC(C)SC1=NC(=C(C(=N1)NC2=ClC=CC=C2)C#N)C3=CC=CC=C3 | -5.3% (active)
CC(=O)NC(C)(C)C(=O)N[C@@H](C)C(=O)NC(C)(C)C(=O)N[C@@H](C)C(=O)NC(C)(C)C(=O)N[C@@H](C)C(=O)N[C@@H](CCC(N)=O)C(=O)NC(C)(C)C(=O)N[C@H](C(=O)NC(C)(C)C(=O)NCC(=O)N[C@@H](CC(C)C)C(=O)NC(C)(C)C(=O)N1CCC[C@H]1C(=O)N[C@H](C(=O)NC(C)(C)C(=O)NC(C)(C)C(=O)N[C@@H](CCC(N)=O)C(=O)N[C@@H](CCC(N)=O)C(=O)N[C@H](CO)CC1CCCCC1)C(C)C)C(C)C | 49.3% [5 µM] (inactive)
Clc1ccc(-c2csc(N/N=C/c3nc4ccccc4n3C3CC3)n2)cc1 | 111% (inactive)
O=C(NCCCNc1cc(-c2cn(-c3ccccc3)nc2-c2cccc(O)c2)ccn1)Nc1cc(C(F)(F)F)cc(C(F)(F)F)c1 | 64% (inactive)
COc1ccc(-c2ccc3c4c(cccc24)C(=O)N(N2C(=O)c4cccc5cccc(c45)C2=O)C3=O)cc1 | 92.4% (inactive)
Cc1cc(C(=O)Nc2ccc(SC#N)cc2)c(C)o1 | 88.9% (inactive)
Oc1ccc(CSc2nnc(-c3cnccn3)o2)c2cccnc12 | 23.4% (inactive)
O=C(O)c1ccc(-n2cc(CNc3ccc(Cl)cc3)c(-c3ccc(F)cc3)n2)cc1 | 102% (inactive)
Cc1cn(-c2cc(NC(=O)c3cncc(C#Cc4cnc5ccc(OCCCS(C)(=O)=O)nn45)c3)cc(C(F)(F)F)c2)cn1 | 14.4% (inactive)

Compound | growth
N/C(=N\OC(=O)CSc1nc2ccccc2s1)c1ccc2ccccc2c1 | 97.3% (inactive)
Nc1nc(-c2cccc([N+](=O)[O-])c2)c(N=Nc2cccc(Cl)c2)s1 | 33.8% (inactive)
CC[C@@](C)(NC(=O)C(C)(C)NC(=O)[C@@H](NC(=O)[C@@H]1CCCN1C(=O)C(C)(C)NC(=O)[C@H](CC(C)C)NC(=O)CNC(=O)C(C)(C)NC(=O)[C@@H](NC(=O)C(C)(C)NC(=O)[C@H](CCC(N)=O)NC(=O)[C@H](C)NC(=O)C(C)(C)NC(=O)[C@H](C)NC(=O)C(C)(C)NC(=O)[C@@H]1CCCN1C(=O)C(C)(C)NC(C)=O)C(C)C)C(C)C)C(=O)N[C@@H](CCC(N)=O)C(=O)N[C@@H](CCC(N)=O)C(=O)N[C@H](CO)Cc1ccccc1 | 42.6% [4.25 µM] (inactive)
COc1ccc(-c2nn(-c3ccccc3)cc2/C=C/C(=O)c2ccc(NC(=O)CCCCCCC(=O)NO)cc2)cc1 | 96.2% (inactive)
Nc1ccc(-c2nnc(SCc3ccc(O)c4ncccc34)o2)cc1 | 0.429% (active)
O=C1Nc2ccc(Cl)cc2/C1=C/c1ccc(OCc2ccc(Br)cc2F)cc1 | 104% (inactive)
C=C1C(=O)O[C@@H]2/C=C(/C)C3=CC(=O)[C@@](C)(C[C@H](OC(=O)/C(C)=C\C)[C@@H]12)O3 | 19% (inactive)
O=C(CCCCCCN1CC(=O)N2[C@@H](c3cccc(Cl)c3)c3[nH]c4ccccc4c3C[C@H]2C1=O)NO | 4.61% (active)
CS(=O)(=O)c1ccc(-c2nn(-c3ccccc3)cc2/C=N/NC(=O)c2ccncc2)cc1 | 104% (inactive)
CC(C)=CCc1c2c(c(O)c3c1O[C@]14C(=C[C@@H]5C[C@H]1C(C)(C)O[C@@]4(C/C=C(/C)C(=O)O)C5=O)C3=O)CC(O)C(C)(C)O2 (stereo partly drawn) | 5.2% (active)
C=C(C)C(=O)O[C@H]1C[C@@]2(C)OC(=CC2=O)/C(CO)=C\[C@H]2OC(=O)C(=C)[C@H]12 | -36% (active)
COc1ccc(-c2nnc(SCc3ccc(O)c4ncccc34)o2)cc1 | 43% (inactive)
Nc1ccc(-c2nnc(SCc3ccc(O)c4ncccc34)n2-c2ccccc2)cc1 | 14.3% (inactive)
CC(C)N=C(N/C(N)=N/c1nc2ccccc2s1)NC(C)C | 39.6% (inactive)
CN1CCN(Cc2ccc(NC(=O)c3cncc(C#Cc4cnc5ccc(NC6CCOCC6)nn45)c3)cc2C(F)(F)F)CC1 | -21% (active)
COc1cc(/C=C/C(=O)c2ccc(NC(=O)CSc3nnc(-c4ccc5nc(-c6ccccc6)[nH]c5c4)o3)cc2)cc(OC)c1OC | 97.2% (inactive)
CC(=O)c1ccc(NC(=O)COc2ccc(C3SCC(=O)N3c3ccc(Br)cc3)cc2)cc1 (stereo not drawn) | 89.7% (inactive)
COc1ccc(Cn2cc3c(c2-c2ccccc2)CCCc2cnoc2-3)cc1 | 51.5% (inactive)
O=C(CSc1ccc(-c2nc3ccccc3[nH]2)cn1)N1CCN(c2ccccc2F)CC1 | 80.7% (inactive)
